Measured values published in PubChem BioAssay AID1851 (National Center for Advancing Translational Sciences (NCATS), 2009).
About 5,700 (36%) of roughly 16,000 compounds were called active. Another 24% or so got no clear call; they are omitted. The list shows a part of the results. A number with no mark means an inactive call. Calls come from the whole dose curve; as a rule, active = well fitted curve in the direction sought with a large enough effect; inconclusive = small, poorly fitted or top-dose-only effect, or effect the other way; inactive = no such curve, though single readings can be large or run the other way.

Target: Cytochrome P450 1A2 (Homo sapiens) (UniProt P05177)
Test: Cytochrome panel assay with activity outcomes
Settings: recombinant CYP, pro-luciferin dealkylation, luminescence, p450-cyp1a2; series mostly up to 57.1 µM; activity, negative = inhibition: at the top concentration
% is set by controls: 0 for no effect and ±100 for the full control effect.

Chain of Cytochrome P450 1A2 (Homo sapiens) (P05177 whole entry, looked up): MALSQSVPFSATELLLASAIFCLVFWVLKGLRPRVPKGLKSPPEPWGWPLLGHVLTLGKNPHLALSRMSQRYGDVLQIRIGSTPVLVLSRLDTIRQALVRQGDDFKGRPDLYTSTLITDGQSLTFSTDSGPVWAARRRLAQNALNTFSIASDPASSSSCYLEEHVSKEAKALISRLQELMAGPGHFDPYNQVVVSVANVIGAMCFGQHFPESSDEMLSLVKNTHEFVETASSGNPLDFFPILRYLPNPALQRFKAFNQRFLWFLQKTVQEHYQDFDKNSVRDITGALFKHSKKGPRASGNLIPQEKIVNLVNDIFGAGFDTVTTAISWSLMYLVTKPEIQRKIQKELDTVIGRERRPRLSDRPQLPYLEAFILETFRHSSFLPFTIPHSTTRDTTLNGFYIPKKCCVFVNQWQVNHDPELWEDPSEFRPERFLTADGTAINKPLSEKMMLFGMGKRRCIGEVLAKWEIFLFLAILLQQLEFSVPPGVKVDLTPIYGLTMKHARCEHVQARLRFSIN

Q: For `COc1cccc([C@@H]2Oc3ccc(OC)cc3/C(=N/O[C@@H](C)CN3CCCCc4nc(C)c(C)cc43)[C@@H]2O)c1`, which activity, negative = inhibition is on record?
A: -8.62% [at 11.4 µM]

Q: Which AC50 does the source give for `N#CC1=C(N)OC2=C(CC/C2=C\c2ccccc2)C1c1ccccc1` (stereo unspecified) here?
A: 2.51 µM (active)

Q: `O=C(c1ccco1)N1CCC[C@@]2(CCN(c3cccc(-c4ccccc4)c3)C2)C1` was tested. Which AC50 did it give?
A: 15.8 µM (active)

Q: Which “activity, negative = inhibition” value does the source give for `CCCCCCCCCCCC1=C(O)C(=O)C=C(O)C1=O` here?
A: -60.5%

Q: With `COc1ccccc1CN1CCC2(CC1)CCN(C(C)=O)CC2` as the molecule, how does the “activity, negative = inhibition” value read?
A: 13.1%

Q: `COc1ccccc1N(CC(=O)NCC1CCCO1)C(=O)CNS(=O)(=O)c1ccc(C)cc1` (stereo unspecified) was tested. Which “activity, negative = inhibition” value did it give?
A: -5.27%

Q: For `CCN1C(=O)C(O)(C2COC(C)(C)CC2=O)c2ccccc21` (stereo unspecified), which “activity, negative = inhibition” value is on record?
A: -22.9%

Q: For `OCCN(C=NC1=NN(c2cccc(C(F)(F)F)c2)CC1)CCO`, which AC50 is on record?
A: 2.82 µM (active)

Q: How did the activity, negative = inhibition turn out when `Nc1ccc(S(=O)(=O)c2ccc(NC(=O)c3cccnc3)cc2)cc1` was run?
A: -21.1% [at 2.29 µM]

Q: Which “activity, negative = inhibition” value does the source give for `CCc1ccc(NC(=O)CSc2nc3cc(C(=O)OC)ccc3c(=O)n2Cc2ccco2)cc1` here?
A: -27.9%

Q: Which AC50 does the source give for `CS(=O)(=O)Nc1cccc(-c2cncnc2Nc2ccccc2)c1` here?
A: 5.01 µM (active)

Q: `Cc1cccc(CNc2cc(-c3c(C)noc3C)ncn2)c1` was tested. Which AC50 did it give?
A: 1 µM (active)

Q: How did the “activity, negative = inhibition” value turn out when `CC(NC(=O)Cn1cnc([N+](=O)[O-])n1)c1ccccc1` (stereo unspecified) was run?
A: 3.46%

Q: Which “activity, negative = inhibition” value does the source give for `O=C(c1csnn1)N1CCC2(CCN(Cc3ccccc3)CC2)CC1` here?
A: 4.19%

Q: For `Cc1ccc2ncc([N+](=O)[O-])n2c1`, which AC50 is on record?
A: 6.31 µM (active)

Q: Which activity, negative = inhibition does the source give for `COC(=O)C/C=C\[C@@H](C)[C@@H](/C=N\OC[C@@H](O)[C@H]1O[C@H]2OC(C)(C)O[C@H]2[C@@H]1O)OC` here?
A: -15.6% [at 11.4 µM]

Q: With `CO[C@@H](NC(N)=O)C(=O)O` as the molecule, how does the activity, negative = inhibition read?
A: -6.36% [at 2.29 µM]

Q: How did the “activity, negative = inhibition” value turn out when `CC1(C)CC(=O)C([C@H]2C3=C(CC(C)(C)CC3=O)Oc3ccccc32)C(=O)C1` was run?
A: -6.77%

Q: `CC1CCN(CCOc2cc(Cl)ccc2Cl)CC1` was tested. Which AC50 did it give?
A: 8.91 µM (active)

Q: Which AC50 does the source give for `COc1ccc(NC(=O)OC(C)C)cc1` here?
A: 11.2 µM (active)

Q: How did the AC50 turn out when `c1cncc(-c2cncnc2NCc2cccs2)c1` was run?
A: 0.316 µM (active)

Q: For `COc1ccc(-c2cc(C(=O)Nc3cnn(Cc4ccccc4C)c3)no2)cc1OC`, which “activity, negative = inhibition” value is on record?
A: -15.7%

Q: How did the AC50 turn out when `Cc1c(C=NCCOCc2ccccc2)cnn1C` was run?
A: 17.8 µM (active)

Q: How did the AC50 turn out when `COC(=O)C(C)Sc1ccc2nnc(-c3ccc(F)cc3)n2n1` (stereo unspecified) was run?
A: 0.794 µM (active)

Q: For `COc1ccccc1CN1C(=O)c2ccncc2C1=O`, which AC50 is on record?
A: 14.1 µM (active)

Q: `CC(C)(C[C@@]1(C)NC(=O)NC1=O)OCc1ccccc1` was tested. Which activity, negative = inhibition did it give?
A: -12.1% [at 2.29 µM]

Q: For `COc1ccc(/C(O)=C2/C(=O)C(=O)N(CCCC(=O)O)C2c2ccc(OC)cc2)cc1` (stereo unspecified), which “activity, negative = inhibition” value is on record?
A: -24%

Q: For `CC(=O)c1c(C(C)=O)c(C)n(NC(=O)c2ccccc2Cl)c1C`, which “activity, negative = inhibition” value is on record?
A: -23.6%

Q: With `NCCCCC(=O)O` as the molecule, how does the “activity, negative = inhibition” value read?
A: -7.26%

Q: For `O=C(NCCc1cccs1)C1CC(c2c(Cl)cccc2Cl)=NO1` (stereo unspecified), which AC50 is on record?
A: 0.501 µM (active)

Q: Which “activity, negative = inhibition” value does the source give for `O=C1C(C2=NC(C(=O)O)C3C(=O)N(c4ccc(Cl)cc4)C(=O)C23)=C(O)c2ccccc21` (stereo unspecified) here?
A: -5.96%

Q: Which AC50 does the source give for `c1nc(NCCN2CCOCC2)c2cc(-c3ccoc3)ccc2n1` here?
A: 12.6 µM (active)

Q: Which “activity, negative = inhibition” value does the source give for `O=C(NCc1ccccc1Cl)C1CCN(S(=O)(=O)N2CCC3(CC2)OCCO3)CC1` here?
A: -0.431%

Q: With `COc1ccccc1N1CCN(CCCCNC(=O)c2ccc(-c3ccc(C(C)=O)cc3)cc2)CC1` as the molecule, how does the AC50 read?
A: 25.1 µM (active)

Q: `Cn1cc(C(=O)c2ccc(Cl)cc2Cl)cc1C(=O)O` was tested. Which “activity, negative = inhibition” value did it give?
A: -2.17%

Q: For `Nc1ccc(N=Nc2ccc(-c3ccc(O)cc3)cc2)c2ccc(S(=O)(=O)O)cc12`, which activity, negative = inhibition is on record?
A: -17.8% [at 2.29 µM]

Q: Which “activity, negative = inhibition” value does the source give for `CCCC(=O)Nc1c(C)n[nH]c1C` here?
A: -12.9%

Q: For `O=C(CCCn1c(=S)[nH]c2ccc(Br)cc2c1=O)NCC1CCCO1` (stereo unspecified), which AC50 is on record?
A: 4.47 µM (active)

Q: `Cc1ccc(S(=O)(=O)NNc2ccccc2)cc1` was tested. Which AC50 did it give?
A: 2.82 µM (active)

Q: Which AC50 does the source give for `CN(Cc1ccco1)c1nc(-c2cccc(C#N)c2)nc2ccccc12` here?
A: 0.1 µM (active)

Q: How did the activity, negative = inhibition turn out when `CCc1cc2c(nc1CC)CCN(CC/C(C)=N/OC[C@@H](O)[C@@H]1O[C@@H]3OC(C)(C)O[C@@H]3[C@H]1O)C2` was run?
A: -14.1% [at 11.4 µM]

Q: For `COc1ccc(-n2c(=O)c(-c3cccs3)nc3cnc(OC)nc32)cc1`, which AC50 is on record?
A: 5.01 µM (active)

Q: For `CC(C)SC(=N)N`, which “activity, negative = inhibition” value is on record?
A: -17.7%

Q: `Nc1c(S(N)(=O)=O)cc(S(N)(=O)=O)cc1S(N)(=O)=O` was tested. Which activity, negative = inhibition did it give?
A: -11.6% [at 11.4 µM]

Q: `C[C@@H]1O[C@H]2C3=C(C(=O)[C@H]4O[C@@H]4[C@H]3O)[C@@H]1[C@@H]1[C@@H](C)OC=C3[C@H](O)[C@H]4O[C@@H]4/C(=N\OCc4ccccc4)[C@]312` was tested. Which activity, negative = inhibition did it give?
A: -0.558% [at 11.4 µM]

Q: `Cc1ccc(O)c(-c2cc(C(F)(F)C(F)F)nc(-c3ccccc3)n2)c1` was tested. Which AC50 did it give?
A: 2.82 µM (active)
